From PubChem BioAssay
Values without a mark were called inactive. The source made the active and inactive calls.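 How the source made its calls: active means z-score of at least 1.8 in each of two replicates, scored against plate mean and spread of sample wells; inactive means the rest.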

Assay: galactose survival enhancers in mitochondrial complex I cybrids – cell-based, galactose medium, ATP luminescence, primary screen (AID 1645843);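 further: positive z means more ATP and so rescue of galactose-driven cybrid death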
Conditions: complex I mutant cybrid cells, 72 h, stronger effect = higher value

Compound | z-score
COc1cccc(CN2CCN(c3ccc4cccc(OC)c4n3)CC2)c1 | -0.86
COc1cc(F)c(C(=O)N(C)CC2CCCCN2C)c(F)c1 (stereo not given) | -0.575
CC(C)CN1CCN(Cc2ccco2)C(CCO)C1 (stereo not given) | -0.595
COc1cccc(CC(=O)NCc2ccsc2)c1 | -0.32
COc1cc(N2CCCC(c3nc(C(C)C)no3)C2)nc(N)n1 (stereo not given) | 0.815
Cc1cc(C)c(CNC(C)CCCC(C)(C)O)c(C)c1CO (stereo not given) | 0.19
CC(=O)N1CCCN(c2nccc(-c3cnn(-c4ccccc4F)c3)n2)CC1 | -0.71
O=c1c2sc(-c3ccc(F)cc3)cc2ncn1Cc1nc2ccccc2[nH]1 | 0.44
Clc1cccn2c(-c3ccccc3OC3CCCC3)nnc12 | 0.365
COc1ccccc1N1CCN(C(=O)Nc2n[nH]c(Cc3ccccc3)n2)CC1 | -0.935
O=c1cc(-c2ccccc2Cl)nc(-c2ccc(CN3CC[C@H](O)C3)cc2)[nH]1 | 0.305
CCCc1cc(C(=O)N2CCCC(Cn3cc(CC(C)C)nn3)C2)n[nH]1 (stereo not given) | 1.21
CC(Oc1ccc2c(c1)OCO2)C(=O)N(Cc1nccn1C)C(C)C (stereo not given) | -0.22
Cc1ccc(C(=O)N2CCNC(=O)C2Cc2ccccc2)c(F)c1 (stereo not given) | -0.535
CCCn1nc(NC(=O)Cn2ccc(-c3ccc(F)cc3)n2)c2ccccc21 | -1.28
Cc1cc(Cl)cc2c(=O)n(C(C)Cn3cccn3)cnc12 (stereo not given) | -0.45
Cc1cccc2c(C(=O)N(C)C(C)C)cc(-c3cnc(C(C)(C)C)nc3)nc12 | 2.35 (active)
COc1cccc2ccc(N3CCN(Cc4ccccn4)CC3)nc12 | -0.51
O=C(C1CCCCCC1)N1CCC(n2cc(-c3ccccc3)nn2)CC1 | -0.495
Cc1nn(C)c(C)c1-c1ccnc(N2CCC(C(=O)NCc3ccccn3)CC2)n1 | 1.16

Compound | z-score
COc1ccc2c(C(=O)N(C)CCc3ccccn3)cc(-c3cnn(C)c3)nc2c1 | -0.54
CC(C)c1nc(Cn2cnc3ccsc3c2=O)cs1 | -0.55
COc1ccc(F)cc1-c1cnn(CC(=O)Nc2cc(C)nn2C)c1 | 0.085
CC(=O)N1CCC(NCCOc2c(C)cccc2Cl)CC1 | -0.35
CC(=O)c1c(C)nn(CC(=O)Nc2ccnn2C2CCCCC2)c1C | 0.2
COc1ccc2nc(Cn3cnc4sc(C)cc4c3=O)[nH]c2c1 | 0.395
CC(C)CCC(=O)N(C)CCCC1CCCC1 | -0.145
CCc1cc(-c2cccc(C)c2C)nc(N(C)C)n1 | 1.21
Cc1nn(C)cc1-c1ccnc(NC(CC(C)(C)C)c2cccnc2)n1 (stereo not given) | 1.75
O=C1CN(c2ncnc3nc[nH]c23)CCN1C1CCCCC1 | 1.14
Cc1ccc2c(C(=O)N3CCC(C)(C)C3)cc(-c3cnn(C(C)C)c3)nc2c1 | -0.01
COCCN(C)Cc1ccc(-c2nc(C)c(C)c(=O)[nH]2)cc1 | -0.545
O=C(Nc1cccc(-c2cscn2)c1)c1ccc2nccnc2c1 | -0.95
Cc1cc(C(=O)N2CCCC(C)C2)c2ccc(C)c(C)c2n1 (stereo not given) | -0.505
OC[C@H](Cc1ccccc1)NC1CCCCCC1 | -0.555
CCC1(CC)CC1C(=O)N1CCCCC1CCn1ccnc1C (stereo not given) | -0.475
CC(=O)c1c(C)nn(CC(=O)Nc2ccc(N3CCOCC3)cc2)c1C | -0.6
COc1cccc2ccc(-c3ccccc3)nc12 | -0.375
O=C(Cn1ccc(-c2cccnc2)n1)Nc1ccnn1Cc1cccs1 | -0.545
CCCN(C(=O)c1cccc(C#CC(C)(C)O)c1)C(CC)CC | -0.23
